Assay outcomes from PubChem BioAssay.
This is a sample that favours compounds with a hit; in the whole collection about 0.91% have one here.
Prostate diff – activators of LNCaP prostate cell differentiation; flow cytometry side scatter, 4 d; side scatter shift, % at 10 µM; 24,000 tested, 0.56% active;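 active means side scatter shift above 30%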;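 further: androgen-responsive LNCaP prostate cancer cells in charcoal-stripped serum medium; percent of cells past a gate set so DMSO wells show 10% shift; higher shift means more granular cells and more differentiation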
S aureus QS inh – S. aureus quorum sensing inhibition; S. aureus RN6390 RNAIII-GFP reporter, AIP-induced, flow cytometry 3 h; inhibition, % at 2 µM; 24,000 tested, 0.3% active;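 active means share of bacteria positive for the green fluorescent reporter and its mean brightness both inhibited by 50% or more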;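 further: 0% = AIP-stimulated control and 100% = unstimulated bacteria without AIP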
Numbers without * were called inactive; . = no result given.

SMILES	Prostate diff	S aureus QS inh
Cc1c(C(=O)OCC2CCCO2)[nH]c2c1C(=O)CC(c1ccc(N(C)C)cc1)C2 (stereo unspecified)	6	-6
CCN(c1ccccc1)S(=O)(=O)c1cnc[nH]1	12	-3
CCOC(=O)C1CCCN(c2nc3ccccc3nc2C(C#N)C(=O)NCc2ccccc2)C1 (stereo unspecified)	16	0
O=C(Nc1ccc2c(c1)OCO2)OCc1ccccc1	7	-1
Cc1nn(-c2ccccc2)c2sc(C(=O)N3CCOCC3)cc12	12	-8
Cc1nn(-c2ccccc2)c2sc(-c3n[nH]c(=S)o3)cc12	4	60*
CCN1CCCC1CNC(=O)c1cc2c(-c3ccc(Cl)cc3)nn(C)c2s1 (stereo unspecified)	64*	3
CN1C(=O)CC(N2CCN(c3ccccc3)CC2)C1=O (stereo unspecified)	.	0
O=C(NCCC1=CCCCC1)C(=O)NCC(c1ccco1)N1CCN(c2ccc(F)cc2)CC1 (stereo unspecified)	.	0
Cn1nc(-c2ccc(Cl)cc2)c2cc(C(=O)NCCCN3CCCC3)sc21	62*	-1
Nc1cc(OC(=O)c2cccs2)nn1S(=O)(=O)c1ccccc1	5	-2
CCOC(=O)c1nnn(-c2nonc2N)c1-c1ccc(OC)cc1	8	1
COc1ccccc1N1CCN(c2nc3ccccc3nc2C(C#N)C(=O)OC(C)C)CC1 (stereo unspecified)	30*	-8
O=c1cc(N2CCC(Cc3ccccc3)CC2)[nH]c(=O)n1C1CCCCC1	18	16
O=C(NCCCN1CCOCC1)c1cc(-c2ccc3c(c2)OCO3)nc2ccccc12	12	-4
CCOc1ccc(-c2cc(C(=O)NCCCN3CCN(CC)CC3)c3ccccc3n2)cc1	37*	-1
Clc1ccc(Cn2c(CN3CCCC3)nc3ccccc32)cc1	2	4
CCc1ccc(NC(=O)NCCN2CCc3ccccc3C2)cc1	34*	-3
O=c1oc2c3c4c(cc2cc1-c1nc2ccccc2[nH]1)CCCN4CCC3	14	-1
COC(=O)C1C(=O)C2=C(CC1C)NC(C)=C(C(=O)OC1CCCCC1)C2c1ccc(N(C)C)cc1 (stereo unspecified)	0	54*
CC1CCCCN1CCNC(=O)c1ccc2c(=O)n(CCc3ccccc3)c(=O)[nH]c2c1 (stereo unspecified)	48*	1
COc1ccc(CCn2c(-c3ccco3)nc3nc4ccccc4nc32)cc1	10	1
O=C(CCCn1c(=S)[nH]c2cc3c(cc2c1=O)OCO3)N1CCc2ccccc2C1	5	66*
Cc1ccc(-c2noc(CCC(=O)NC3CCN(Cc4ccccc4)CC3)n2)cc1	32*	-3
CC1CCCN(C(=O)C2CCN(S(=O)(=O)c3cccc4cccnc34)CC2)C1 (stereo unspecified)	9	5
SMILES	Prostate diff	S aureus QS inh
Cc1ccc(CN2CCSc3ccc(C(=O)N4CCN(c5ncccn5)CC4)cc32)cc1	44*	-1
COc1ccc(-c2cc(C(F)(F)F)nc(N3CCCCCC3)n2)cc1	10	-1
Cc1ccc(CCNC(=O)C2CCN(C(=O)N(C)C)CC2)cc1	3	-2
CCN1CCN(c2cc(C)c3cc(NC(=O)c4ccncc4)ccc3n2)CC1	11	-5
CCN(CC)CCCNc1oc(-c2cccc(Cl)c2)nc1C#N	32*	-2
Cc1oc(-c2ccc(Cl)cc2)nc1CN1CCC(C(=O)NCCCN2CCOCC2)CC1	63*	8
Cc1cc(N2CCOCC2)nc2ccc(NC(=O)C3CCC(C)CC3)cc12 (stereo unspecified)	8	1
Cc1ccc(Cn2c(SCC(C)C)nc3c2c(=O)n(C)c(=O)n3C)cc1	7	0
COc1ccc(S(=O)(=O)NCC2CCC(C(=O)N3CCC4(CC3)OCCO4)CC2)cc1 (stereo unspecified)	6	12
COC(=O)C1=C(C)N=c2s/c(=C/c3cccs3)c(=O)n2C1c1cccs1 (stereo unspecified)	31*	4
CCOc1ccc(CCNC(=O)C2CCC(=O)N2C2CCCCC2)cc1OCC (stereo unspecified)	7	5
COc1ccc(-c2nc(C#N)c(NCCN(C)C)o2)cc1	16	-3
Cc1cc(C(=O)Nc2sc3c(c2C#N)CCCC3)no1	3	0
O=C(NCCN1CCc2ccccc2C1)Nc1ccc(F)cc1	7	-5
Cc1ccc(-c2noc(CCC(=O)NCCCN3CCN(c4ccc(F)cc4)CC3)n2)cc1	38*	-2
CCN(CC)c1ncnc2sc(C(=O)N3CCN(c4ccc(OC)cc4)CC3)c(C)c12	8	11
CC(C)(NCc1ccccc1Cl)C(=O)O	6	0
CCOc1ccc(OCC)c(NC(=O)C2CCN(c3ncccn3)CC2)c1	10	-1
CCOC(=O)c1cc2c(=O)n(C)c3ccccc3c2s1	15	4
Cc1ccc(OCC(O)Cn2c(=N)n(CCN3CCCCC3)c3ccccc32)cc1 (stereo unspecified)	58*	0
COC(=O)c1ccc(CSc2nc3c(cnn3-c3ccc(F)cc3)c(=O)[nH]2)o1	6	7
Cc1oc(-c2ccc(Cl)cc2)cc1-c1nn2c(-c3ccoc3C)nnc2s1	7	-1
COc1ccc(Cn2c(C)nc3c(c2=O)c2nc4ccccc4nc2n3Cc2ccco2)cc1	58*	-1
CC(C)Cc1cc(C(=O)Nc2sc3c(c2C#N)CCCC3)no1	12	55*
CCOC(=O)C1=C(C)N=c2s/c(=C\c3cccn3C)c(=O)n2C1c1cccc(OC)c1OC (stereo unspecified)	11	6
SMILES	Prostate diff	S aureus QS inh
O=C(NC1CCCCC1)c1cccnc1C(=O)O	7	1
COc1ccc(-c2nc3ncccn3c2Nc2ccc3c(c2)OCCO3)cc1	9	-1
CCOC(=O)Cc1csc(NC(=O)C2CCCN(S(=O)(=O)c3cnc[nH]3)C2)n1 (stereo unspecified)	15	-6
COC(=O)c1nnn(CC(=O)Nc2cccc(Cl)c2C)c1C(=O)OC	5	-4
Cc1nnc(SCc2ccccc2F)n1NCc1cccs1	11	-3
COC(=O)C1C(=O)C2=C(CC1C)NC(C)=C(C(=O)OCCOc1ccccc1)C2c1ccc(C)o1 (stereo unspecified)	10	-8
O=C1CSC(=Nc2ccccc2)N1	.	-4
COc1ccc(CCN2CCC(Nc3nc4ccccc4n3Cc3ccc(F)cc3)CC2)cc1	66*	4
CCCCCn1c(=N)n(CC(O)COc2ccccc2OC)c2ccccc21 (stereo unspecified)	34*	1
CN(C)C(=O)Oc1cccc([N+](C)(C)C)c1	1	-1
CCCCNC(=O)c1cc2c(-c3ccc(Cl)cc3)nn(C)c2s1	4	-7
CN1CCN(c2cc3c(c4c2[nH]c2ccccc24)C(=O)CC(C)(C)C3)CC1	63*	0
CCOc1ccc(NC(=O)c2cccc3c2C(=O)N(Cc2cccnc2)C3)cc1	5	-9
CCOC(=O)c1oc2ccccc2c1NC(=O)c1cccc(OC)c1OC	19	16
Cc1nn(-c2ccccc2)c(OC(=O)c2cccs2)c1S(=O)(=O)c1ccccc1	6	53*
CC1CCN(Cc2ccc(-c3nn[nH]n3)cc2)CC1	5	-3
O=S(=O)(NCCCN1CCN(c2ccccc2F)CC1)c1cccc2cccnc12	11	0
